Outcome and AC50 data for 21 compounds are collected here from PubChem BioAssay (EPA / NIEHS).

Read-out in assay [1]: Intercellular Adhesion Molecule 1 (ICAM1), ICAM1 (gene 3383)
Description: BSK_3C_ICAM1: BioMAP Diversity Plus: 3C Assay for Intercellular Adhesion Molecule 1 (ICAM1) Biomarker Activity (AID 2283003; active means hit-call score of the fitted dose curve at least 0.9, where 1 is the maximum; inactive means score below 0.9). The following applies: primary human endothelial cells (HUVEC); actives raise or lower the signal. The gist of the method: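 ELISA readout of ICAM1 in human umbilical vein endothelial cells in the 3C system, taken 24 h post-dose. Gain or loss of signal versus DMSO was fitted in both directions, with SRB total-protein staining run in parallel.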

Assay [2] in a line: BSK_3C_Proliferation: Cell Proliferation Assessment in the BioMAP Diversity Plus: 3C Assay (AID 2283006; active means hit-call score of the fitted dose curve at least 0.9, where 1 is the maximum; inactive means score below 0.9;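 on AC50: potency may reflect either rise or fall in cell number versus DMSO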). The settings on record: primary human endothelial cells (HUVEC). The gist of the method:
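Proliferation as total protein: sulforhodamine B (0.1%) stain of TCA-fixed subconfluent human umbilical vein endothelial cells, absorbance 560 nm, 48 h after dosing. Activity fitted in both directions against DMSO baseline.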

Assay [3] deals with Peroxisome proliferator-activated receptor gamma (Homo sapiens) (UniProt P37231). Description: ATG_PPARg_TRANS: Attagene TRANS-FACTORIAL HepG2 Assay for human Peroxisome Proliferator-activated Receptor-gamma (PPARg) (AID 2283007). The method, boiled down:
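HepG2 cells are transiently transfected with GAL4-UAS reporter units driven by chimeric NR-Gal4 fusions and dosed for 24 h. Reporter mRNA is quantified by RT-PCR, 6-FAM labelling, HpaI digestion and capillary electrophoresis. Induction is scored against DMSO.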

The target of assay [4] is Retinoic acid receptor alpha (Homo sapiens) (UniProt P10276). In words: ATG_RARa_TRANS: Attagene TRANS-FACTORIAL HepG2 Assay for human Retinoic Acid Receptor alpha (RARa) (AID 2283005). The gist of the method:
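HepG2 transiently transfected with multiplex GAL4-UAS reporter units including a human RARa–GAL4 chimera; 24 h compound exposure. Reporter mRNA quantified by RT-PCR, 6-FAM labeling and capillary electrophoresis; gain of signal versus DMSO.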

Assay [5] has as its target Nuclear receptor subfamily 1 group I member 2 (Homo sapiens) (UniProt O75469). In words: ATG_PXR_TRANS: Attagene TRANS-FACTORIAL HepG2 Assay for human Pregnane X Receptor (PXR) (AID 2283008). The gist of the method:
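Transient HepG2 transfectants carrying multiplexed reporter transcription units; PXR activity read through a Gal4 chimera. 24 h exposure. RT-PCR/CE fluorescence; upward curve fit referenced to DMSO.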

The target in assay [6] is human RAR-related Orphan Receptor gamma (RORg), RORC (gene 6097) (UniProt P51449). Description: ATG_RORg_TRANS: Attagene TRANS-FACTORIAL HepG2 Assay for human RAR-related Orphan Receptor gamma (RORg) (AID 2283011). The method, boiled down: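 Chimeric RORg-Gal4 transactivation in transfected HepG2; 24 h exposure; RT-PCR/capillary electrophoresis readout of reporter mRNA, DMSO baseline.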
human RAR-related Orphan Receptor gamma (RORg), RORC (gene 6097), sequence (P51449 whole entry, looked up, the tested form may be a part): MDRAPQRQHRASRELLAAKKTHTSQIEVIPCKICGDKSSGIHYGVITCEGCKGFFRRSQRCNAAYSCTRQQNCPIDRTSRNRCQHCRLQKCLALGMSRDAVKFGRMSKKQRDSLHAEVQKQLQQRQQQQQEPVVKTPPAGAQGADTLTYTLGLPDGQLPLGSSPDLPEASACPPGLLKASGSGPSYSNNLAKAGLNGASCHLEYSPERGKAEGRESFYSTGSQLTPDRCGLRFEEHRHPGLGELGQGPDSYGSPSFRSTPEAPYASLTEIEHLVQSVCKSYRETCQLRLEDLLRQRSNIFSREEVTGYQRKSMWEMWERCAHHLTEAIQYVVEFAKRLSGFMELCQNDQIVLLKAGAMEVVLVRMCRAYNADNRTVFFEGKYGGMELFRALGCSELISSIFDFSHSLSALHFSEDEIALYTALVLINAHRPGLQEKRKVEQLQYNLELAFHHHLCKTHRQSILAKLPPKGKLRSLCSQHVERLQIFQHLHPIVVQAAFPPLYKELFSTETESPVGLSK

Assay [7] concerns the target human Thyroid Receptor alpha (THRa1), THRA (gene 7067) (UniProt P10827). In words: ATG_THRa1_TRANS: Attagene TRANS-FACTORIAL HepG2 Assay for human Thyroid Receptor alpha (THRa1) (AID 2283014). The method, boiled down: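 Measured here is mRNA from a GAL4-UAS reporter in transfected HepG2 cells carrying a Gal4-fused receptor, 24 h post-dose. DMSO served as negative control and baseline.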

The target in assay [8] is human Retinoic Acid Receptor beta (RARb), RARB (gene 5915) (UniProt P10826). In words: ATG_RARb_TRANS: Attagene TRANS-FACTORIAL HepG2 Assay for human Retinoic Acid Receptor beta (AID 2283004). The method, boiled down:
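Fluorescent capillary-electrophoresis detection of GAL4-UAS reporter mRNA defines the endpoint, with induction over DMSO-treated wells scored as activity. Transiently transfected human hepatoma HepG2 cells expressing exogenous NR–Gal4 proteins are exposed to test chemicals for 24 h.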

For assay [9], the target named is Retinoic acid receptor RXR-alpha (Homo sapiens) (UniProt P19793). In words: ATG_RXRa_TRANS: Attagene TRANS-FACTORIAL HepG2 Assay for human Retinoid X Receptor alpha (RXRa) (AID 2283012). The gist of the method: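 TRANS format reporting activity of exogenous RXRa-Gal4 chimera in transiently transfected HepG2, 24 h exposure. Reporter transcripts quantified by RT-PCR with capillary electrophoresis, with gain of signal scored relative to DMSO.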
Retinoic acid receptor RXR-alpha (Homo sapiens), sequence (P19793 whole entry, looked up, the tested form may be a part): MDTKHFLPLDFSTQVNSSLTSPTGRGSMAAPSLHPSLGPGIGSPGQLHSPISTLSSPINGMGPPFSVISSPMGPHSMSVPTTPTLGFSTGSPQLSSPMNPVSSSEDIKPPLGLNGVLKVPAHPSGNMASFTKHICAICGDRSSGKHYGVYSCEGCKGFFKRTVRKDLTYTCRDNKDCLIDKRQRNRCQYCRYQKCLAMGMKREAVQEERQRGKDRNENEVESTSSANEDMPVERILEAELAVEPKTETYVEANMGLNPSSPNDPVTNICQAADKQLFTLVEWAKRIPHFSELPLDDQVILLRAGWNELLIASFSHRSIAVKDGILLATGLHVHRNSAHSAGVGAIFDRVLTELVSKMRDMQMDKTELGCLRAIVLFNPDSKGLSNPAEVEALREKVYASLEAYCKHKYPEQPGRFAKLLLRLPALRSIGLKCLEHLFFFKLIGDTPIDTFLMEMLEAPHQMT

Assay [10] addresses human Retinoid X Receptor beta (RXRb), RXRB (gene 6257) (UniProt P28702). Description: ATG_RXRb_TRANS: Attagene TRANS-FACTORIAL HepG2 Assay for human Retinoid X Receptor beta (RXRb) (AID 2283013). The method, boiled down:
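Readout is reporter transcript induction after 24 h dosing. It is measured by RT-PCR of total RNA followed by fluorescent capillary electrophoresis. HepG2 liver cells carry transfected multiple reporter units driven by an exogenous RXRb-Gal4 fusion; activity is relative to DMSO.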

Several values for one entry are separate records, joined by “and”; a condition that tells them apart may be missing. Equal values may be shown once. Records with an inconclusive call do not appear. Activity calls are given as the source filed them. How the source made its calls, unless noted: active means hit-call score of the fitted dose curve at least 0.9, where 1 is the maximum; inconclusive means response in the unintended direction; inactive means score below 0.9.

In general, AC50 refers to the concentration at which the activity in the assay is half-maximal.

human Retinoic Acid Receptor beta (RARb), RARB (gene 5915), sequence (P10826 whole entry, looked up, the tested form may be a part): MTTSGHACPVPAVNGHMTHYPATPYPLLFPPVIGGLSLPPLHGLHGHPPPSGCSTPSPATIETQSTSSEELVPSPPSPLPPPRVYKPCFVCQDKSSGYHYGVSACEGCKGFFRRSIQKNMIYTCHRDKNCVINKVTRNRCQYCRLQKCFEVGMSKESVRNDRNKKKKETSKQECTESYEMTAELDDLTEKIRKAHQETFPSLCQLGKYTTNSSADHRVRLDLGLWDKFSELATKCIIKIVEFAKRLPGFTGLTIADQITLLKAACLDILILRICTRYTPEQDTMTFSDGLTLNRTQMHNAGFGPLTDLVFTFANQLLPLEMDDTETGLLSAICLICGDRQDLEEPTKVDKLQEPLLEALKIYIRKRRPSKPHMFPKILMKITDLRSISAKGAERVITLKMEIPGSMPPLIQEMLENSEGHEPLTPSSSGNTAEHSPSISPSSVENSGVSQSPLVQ
human Retinoid X Receptor beta (RXRb), RXRB (gene 6257), sequence (P28702 whole entry, looked up, the tested form may be a part): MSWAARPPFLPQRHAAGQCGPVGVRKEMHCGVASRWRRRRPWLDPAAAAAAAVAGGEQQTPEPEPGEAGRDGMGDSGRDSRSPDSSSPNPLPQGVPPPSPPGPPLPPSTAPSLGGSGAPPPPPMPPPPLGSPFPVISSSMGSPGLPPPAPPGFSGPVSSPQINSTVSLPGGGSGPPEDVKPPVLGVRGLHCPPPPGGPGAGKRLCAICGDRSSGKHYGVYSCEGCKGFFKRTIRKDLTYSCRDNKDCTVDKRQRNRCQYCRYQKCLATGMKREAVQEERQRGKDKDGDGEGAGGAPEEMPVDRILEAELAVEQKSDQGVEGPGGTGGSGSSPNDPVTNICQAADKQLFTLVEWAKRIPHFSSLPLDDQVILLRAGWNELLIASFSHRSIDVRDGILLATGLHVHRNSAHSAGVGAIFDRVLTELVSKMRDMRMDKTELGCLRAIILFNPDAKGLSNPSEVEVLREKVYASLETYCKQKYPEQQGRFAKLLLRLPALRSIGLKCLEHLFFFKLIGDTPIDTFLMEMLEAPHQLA
Nuclear receptor subfamily 1 group I member 2 (Homo sapiens), sequence (O75469 whole entry, looked up, the tested form may be a part): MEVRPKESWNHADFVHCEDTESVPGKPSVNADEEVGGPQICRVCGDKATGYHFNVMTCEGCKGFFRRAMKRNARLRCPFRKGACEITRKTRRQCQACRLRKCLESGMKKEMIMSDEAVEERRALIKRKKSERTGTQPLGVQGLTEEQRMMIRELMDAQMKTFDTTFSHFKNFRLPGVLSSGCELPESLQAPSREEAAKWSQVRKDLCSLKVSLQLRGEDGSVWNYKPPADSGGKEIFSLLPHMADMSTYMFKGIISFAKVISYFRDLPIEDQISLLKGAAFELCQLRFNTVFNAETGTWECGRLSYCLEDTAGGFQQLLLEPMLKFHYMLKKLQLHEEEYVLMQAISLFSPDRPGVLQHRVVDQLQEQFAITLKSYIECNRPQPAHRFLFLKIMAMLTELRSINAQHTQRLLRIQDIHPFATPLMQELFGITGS
human Thyroid Receptor alpha (THRa1), THRA (gene 7067), sequence (P10827 whole entry, looked up, the tested form may be a part): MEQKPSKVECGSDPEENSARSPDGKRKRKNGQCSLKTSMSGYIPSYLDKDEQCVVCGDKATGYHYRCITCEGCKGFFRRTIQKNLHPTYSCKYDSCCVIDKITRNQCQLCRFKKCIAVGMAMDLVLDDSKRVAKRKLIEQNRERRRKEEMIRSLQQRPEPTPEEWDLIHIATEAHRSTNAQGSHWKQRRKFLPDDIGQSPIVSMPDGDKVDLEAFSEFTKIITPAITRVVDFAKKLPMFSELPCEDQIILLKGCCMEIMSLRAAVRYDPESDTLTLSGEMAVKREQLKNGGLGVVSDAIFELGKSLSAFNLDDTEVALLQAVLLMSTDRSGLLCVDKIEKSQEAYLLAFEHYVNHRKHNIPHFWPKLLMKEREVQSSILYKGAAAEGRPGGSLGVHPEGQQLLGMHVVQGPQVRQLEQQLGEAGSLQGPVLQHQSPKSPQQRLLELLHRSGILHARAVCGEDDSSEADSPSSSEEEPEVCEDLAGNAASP
Peroxisome proliferator-activated receptor gamma (Homo sapiens), sequence (P37231 whole entry, looked up, the tested form may be a part): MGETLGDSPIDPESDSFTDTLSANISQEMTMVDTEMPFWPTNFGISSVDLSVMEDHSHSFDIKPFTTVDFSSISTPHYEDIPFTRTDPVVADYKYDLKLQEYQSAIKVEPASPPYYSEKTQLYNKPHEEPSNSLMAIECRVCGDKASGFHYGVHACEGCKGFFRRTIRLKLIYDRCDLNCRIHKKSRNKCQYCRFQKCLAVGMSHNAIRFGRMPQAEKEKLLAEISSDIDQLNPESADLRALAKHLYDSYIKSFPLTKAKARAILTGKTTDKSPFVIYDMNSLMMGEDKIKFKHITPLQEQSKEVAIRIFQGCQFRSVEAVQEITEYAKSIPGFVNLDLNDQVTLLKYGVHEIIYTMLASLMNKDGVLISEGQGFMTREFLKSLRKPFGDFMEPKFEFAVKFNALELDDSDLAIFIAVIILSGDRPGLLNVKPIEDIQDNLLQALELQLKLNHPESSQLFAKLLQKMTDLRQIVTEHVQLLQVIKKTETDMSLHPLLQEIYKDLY
Retinoic acid receptor alpha (Homo sapiens), sequence (P10276 whole entry, looked up, the tested form may be a part): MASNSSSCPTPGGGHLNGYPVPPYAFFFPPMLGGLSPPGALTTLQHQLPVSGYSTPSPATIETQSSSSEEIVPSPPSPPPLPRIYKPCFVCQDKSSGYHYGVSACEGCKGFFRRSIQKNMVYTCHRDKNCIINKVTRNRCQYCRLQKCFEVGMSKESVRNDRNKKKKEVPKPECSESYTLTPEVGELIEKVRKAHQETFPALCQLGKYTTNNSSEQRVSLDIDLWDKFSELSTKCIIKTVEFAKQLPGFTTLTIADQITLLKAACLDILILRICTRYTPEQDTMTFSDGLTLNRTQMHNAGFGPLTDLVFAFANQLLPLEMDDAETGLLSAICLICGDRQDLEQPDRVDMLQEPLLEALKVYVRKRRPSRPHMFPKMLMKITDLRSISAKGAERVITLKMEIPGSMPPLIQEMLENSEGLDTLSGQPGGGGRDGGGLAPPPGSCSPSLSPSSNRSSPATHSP

`CC(=O)S[C@H](C(=O)N[C@H]1Cc2ccccc2[C@H]2CCC[C@@H](C(=O)O)N2C1=O)C(C)C`: the result in [1], in [2] and in assay [3] was inactive.

Turning to `CC(COCC(C)OC(=O)c1ccccc1)OC(=O)c1ccccc1` (stereo unspecified), the outcome in assay [1], in assay [4], in assay [2], in [3], in [5] and in assay [6] was inactive. For the same compound, the compound was called inactive in [7].

On to `CCN(CC)CCOc1ccc(C(=C(Cl)c2ccccc2)c2ccccc2)cc1`, for which the concentration at half-maximal activity (AC50) in [1] is 13.7 µM (active); in assay [2], 2.92 µM (active). Moreover, the call in assay [8], in assay [4], in assay [3], in assay [6], in [9] and in assay [10] was inactive. For the same compound, the call in assay [7] was inactive.

Consider `CC(C)COC(=O)CCCCC(=O)OCC(C)C`, for which the outcome in [1], in assay [8], in assay [4], in assay [2], in assay [3] and in [5] was inactive. Besides, the call in [6], in assay [10] and in [7] was inactive.

For `OCC(O)CO`, the result in [1] and in assay [2] was inactive.

As to `CC(C)(O)c1ccc(CNC(=O)c2cccnc2Oc2ccc(F)cc2)cc1`, the outcome in [1], in assay [8], in assay [2], in assay [9], in assay [10] and in assay [7] was inactive.

Take `OCC(CO)n1cnc(-c2ccc(F)cc2)c1-c1ccnc(Oc2ccccc2)n1`: the outcome in assay [1], in assay [2] and in assay [3] was inactive.

On to `O=NO`, for which the outcome in [1], in assay [8], in [2], in [5], in [9] and in [10] was inactive.

With `Cc1ccc(-c2cc(C(F)(F)F)nn2-c2ccc(S(N)(=O)=O)cc2)cc1`, the AC50 in assay [1] was 36.8 µM (active); in assay [2] it was 20 µM (active). The call in [8], in assay [4] and in assay [3] was inactive.

For `NC1CCCCC1`, the result in assay [1], in assay [4], in assay [2], in assay [6], in assay [10] and in [7] was inactive.

With `CCCCCCCCCCCCCCCCO`, the outcome in assay [1], in [4], in [2], in [3], in assay [6] and in assay [7] was inactive.

Regarding `CCCCCCC(C=O)=Cc1ccccc1`, the AC50 is 36.6 µM (active) in assay [1]; 31.8 µM (active) in assay [2]; 27.4 µM (active) and 6.91 µM (active) in [3]; 65.6 µM (active) and 39.1 µM (active) in assay [10]. Moreover, the compound was classed as inactive in assay [8] and in assay [9].

Regarding `N[C@@H](Cc1c[nH]c2ccccc12)C(=O)O`, the outcome in assay [1], in assay [4], in assay [2], in assay [5], in assay [6] and in assay [10] was inactive. Moreover, in assay [7], the compound was classed as inactive.

Take `Oc1ccc(O)cc1`: the outcome in [1], in assay [8], in [4] and in assay [3] was inactive. For the same compound, the half-maximal activity concentration (AC50) in [2] was 20 µM (active).

With `O=C(O)c1[nH]n(-c2ccc(S(=O)(=O)O)cc2)c(=O)c1N=Nc1ccc(S(=O)(=O)O)cc1`, the outcome in assay [1] and in [2] was inactive.

For `Nc1nc(=S)c2[nH]cnc2[nH]1`, the result in assay [1], in [8], in assay [4], in [2], in assay [3] and in [6] was inactive. The outcome in [9], in assay [10] and in [7] was inactive.

`Oc1ccccc1O`: the outcome in [1], in [8], in assay [4], in assay [3], in assay [6] and in assay [9] was inactive. The result in assay [10] was inactive. In assay [2], the AC50 is 10.1 µM (active).

As for `CC(C)(C)c1ccccc1`, the result in assay [1] and in assay [2] was inactive.

As for `Cc1cc(Cc2ccc(N)c(C)c2)ccc1N`, the result in [1], in [4], in [2], in assay [6] and in assay [10] was inactive.

On to `Cc1occc(=O)c1O`, for which the outcome in [1], in assay [2] and in assay [3] was inactive.

For `COC(=O)CCC(=O)OC`, the result in assay [1] and in assay [2] was inactive.
